HT1080 IDH1KD tx: toxicity to HT-1080 IDH1 knockdown cells (counter line); HT-1080 IDH1 knockdown viability, ATP luminescence, 48 h; Potency, µM (titrated, usually from 46.1 µM), for the others: at the top dose activity, negative = toxicity, most hits filed as cytotoxic; 360,000 compounds, 2% hits; AID 686971;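 note: 0% = DMSO wells and -100% = cell-free medium wells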
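CellTiter-Glo luminescence after 48 h compound exposure at 37 degrees C of IDH1-knockdown HT-1080 cells in 5% FBS RPMI. %Activity scaled between DMSO wells and cell-free media wells, with curves fitted and assigned curve classes.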
MCF10A rerep: inducers of DNA re-replication in MCF 10A breast cells; MCF 10A DNA re-replication, Hoechst nuclear intensity, 48 h; AID 624296; Potency, µM (titrated, usually from 46.1 µM), for inactives: at the highest dose activity, positive = re-replication, actives largely listed as activators; 350,000 compounds, 2.9% hits; note: % of control where 0% means no effect; nearly all actives have a fitted effect of over 50% in size
KB-V1 MDR tox: KB-V1 MDR subline cytotoxicity; KB-V1 MDR cells viability, CellTiter-Glo, 72 h; Potency, µM (doses to about 46.1 µM), hits mostly cytotoxic; 400,000 compounds, 3.4% hits; AID 1347076; note: % is set by controls: 0 for no effect and ±100 for the full control effect; nearly all actives have a fitted effect of over 60% in size
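Cytotoxicity toward P-gp-expressing KB-V1 cells was determined as loss of CellTiter-Glo luminescence after 72 h at 37 degrees C. Compounds were tested in quantitative HTS format across a concentration range, with curves fitted to normalized data.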
HT1080NT lethal: kills 2HG-producing HT-1080-NT fibrosarcoma cells | HT-1080-NT fibrosarcoma viability, CellTiter-Glo ATP luminescence, 48 h | Potency, µM (top dose mostly 46.1 µM), for the others: at the top dose activity, negative = less viability, actives largely listed as cytotoxic | 360,000 compounds, 1.6% hits;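 note: NT is the 2HG producing partner of a matched IDH1 knockdown line; 0% = DMSO-treated cells and -100% = media-only wells without cells; nearly all actives have a fitted effect of over 55% in size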
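Luminescent CellTiter-Glo readout after 48 hours of compound exposure at 37 degrees C defined viability of HT-1080-NT cells. Activity was normalized to DMSO wells and cell-free media wells; concentration-response curves were fitted and assigned curve classes.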
KB-3-1 cytotox: kills parental KB-3-1 adenocarcinoma cells | AID 1347075 | Potency, µM (titrated, usually from 46.1 µM), hits mostly cytotoxic | KB-3-1 viability, CellTiter-Glo ATP luminescence, 72 h | 400,000 compounds, 1.4% hits; note: % is set by controls: 0 for no effect and ±100 for the full control effect; nearly all actives have a fitted effect of over 60% in size
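Parental KB-3-1 adenocarcinoma cells in phenol-red-free DMEM with 10% FBS were pin-treated with compounds at several concentrations, incubated 72 h at 37 °C, and viability read by CellTiter-Glo luminescence; concentration-effect curves were fitted after normalization.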
SW480 rerep: DNA re-replication induction in SW480 cells; SW480 DNA re-replication, Hoechst DNA content imaging, 48 h; Potency, µM (top dose mostly 46.1 µM), for inactives: at the top dose re-replication activation, hits mostly activators; 340,000 compounds, 1.8% hits; AID 624297; note: % of control where 0% means no effect; nearly all actives have a fitted effect of over 55% in size
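DNA re-replication was detected as more nuclei of elevated Hoechst intensity after 48 hr exposure to compound (23 nL pinned per well of 250 cells).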
* = called active by the depositor; i = inactive; ? = inconclusive; · = not tested or not shown. Shown are actives, neighbours in structure and some others; about 8% of the full set was active somewhere. Calls come from the whole dose curve; as a rule, active = well fitted curve in the direction sought with a large enough effect; inconclusive = small, poorly fitted or top-dose-only effect, or another doubt; inactive = no such curve, though single readings can be large; an effect the other way counts as inactive or inconclusive. Potency is the fitted concentration of half-maximal effect.

SMILES	HT1080 IDH1KD tx	MCF10A rerep	KB-V1 MDR tox	HT1080NT lethal	KB-3-1 cytotox	SW480 rerep
Cc1cccc(-n2c(SCC(N)=O)nc3c(c2=O)C2(CCCC2)Cc2ccccc2-3)c1	?	11.1%	3.26µM*	?	?	18.4%
Cc1cc(C)cc(S(=O)(=O)Nc2cccc(-c3ccc(N4CCOCC4)nn3)c2)c1	·	·	i	·	i	·
CC(=O)Nc1ccc(NC(=O)CC2Sc3ccccc3NC2=O)cc1 (stereo not given)	·	·	?	·	i	·
COc1ccc(NC(=O)CC2C(=O)N(CCc3ccccc3)C(=S)N2Cc2cccnc2)cc1 (stereo not given)	?	?	14.6µM*	-27.6%	i	?
Cc1cc(C)nc(-n2nc(C)c3c2NC(=O)CC3c2cc(F)ccc2F)n1 (stereo not given)	·	·	i	·	i	·
CCN(CC)c1ccc2cc(C(=O)Nc3ccccn3)c(=O)oc2c1	8.2%	1.3µM*	i	25.5%	i	?
Nc1nc2ccccc2cc1C(=O)NCc1ccc(-c2ccccc2)cc1	1.3µM*	·	2.59µM*	?	2.31µM*	·
Cc1ccc([N+](=O)[O-])c(Oc2ncnc3c2oc2ccccc23)c1	·	·	i	·	i	·
O=C(NNc1ccc(F)cc1F)C1CCC1	4.61µM*	-7.9%	i	?	i	?
C/C(=N\NC(=O)c1ccc(O)cc1)c1cccc(NC(=O)c2ccc(Cl)cc2)c1	-22.0%	11.7%	i	-19.0%	i	-138.9%
CCNC(=O)CON=C1c2ccccc2-c2ccccc21	-1.2%	2.6%	i	-5.2%	i	0.9%
CCN(CC)C(=O)c1sc2c(c1C)c(=O)n(-c1ccc(C)c(C)c1)c(=O)n2CC(=O)Nc1ccc(OC)cc1OC	·	·	?	·	i	·
COc1ccccc1NC(=O)N(CCN1CCOCC1)Cc1cc2cc(C)cc(C)c2[nH]c1=O	-11.0%	13.2%	i	-3.9%	i	4.0%
Cc1cccc(CS(=O)(=O)Cc2ccc(C(=O)NCc3ccc(F)cc3)o2)c1	·	·	i	·	i	·
COc1ccc(NS(=O)(=O)c2ccc(N3CCOCC3)c(NC(=O)C(C)C)c2)cc1	-8.9%	9.1%	18.4µM*	-10.7%	?	-0.1%
COC(=O)c1c(NC(=S)Nc2cc(OC)c(Cl)cc2OC)sc2c1CCCCC2	15.5%	?	20.6µM*	-7.9%	i	-1.9%
CC12CC3CC(C)(C1)CC(C(=O)NC(=S)N1CCOCC1)(C3)C2	-16.4%	-25.1%	i	11.2µM*	i	12.9%
C[C@]12c3[nH]c4ccc(Cl)cc4c3CCN1C(=O)[C@@H](CC(=O)NCC13CC4CC(CC(C4)C1)C3)C[C@@H]2C(=O)N1CCOCC1	?	?	?	23.1µM*	?	?
COc1ccccc1N1CCN(C(=O)c2cc(N3C(=O)C4C5CCC(C5)C4C3=O)ccc2Cl)CC1 (stereo not given)	-0.7%	9.7%	4.11µM*	-0.5%	i	-2.2%
COCCCN1C(=O)C(CC(=O)NCc2cccc3ccccc23)CC(C(=O)N2CCCCCC2)=C1C (stereo not given)	-8.1%	·	10.5µM*	-2.4%	·	·
CCCc1ccc2oc(C(=O)NCCN3CCCC(O)C3)c(C)c2c1 (stereo not given)	23.1µM*	?	i	?	i	23.1µM*
O=C(NCCOc1ccc(F)cc1)C1CCC(=O)N(Cc2ccc(Cl)cc2)C1 (stereo not given)	0.9%	·	i	1.4%	i	·
COc1ccc(Cl)cc1NC(=S)NCCSc1ccc(C)cc1	-5.8%	23.1µM*	i	-1.7%	i	-5.3%
CC(=O)Nc1cccc(OCc2cnc(Cl)s2)c1	6.5%	0.146µM*	?	8.7%	i	12.6%
COc1ccc(NC(=O)COC(=O)C2CCC2)cc1Cl	13.1%	0.2%	i	16.8%	i	-5.5%
COc1ccc2nc(NC(=O)c3ccccc3[N+](=O)[O-])sc2c1	-9.0%	-3.7%	i	2.2%	i	7.5%
CCCCCCCCCCCCCCCCCC(=O)OCC(C)O (stereo not given)	·	1.7%	·	·	·	-2.1%
CCc1nnc(NC(=O)CSc2ncnc3scc(-c4ccc(C)cc4)c23)s1	4.4%	?	6.51µM*	4.6%	i	4.4%

Source: PubChem BioAssay (National Center for Advancing Translational Sciences (NCATS))
